Test results from PubChem BioAssay (EPA / NIEHS).
Inconclusive results are not listed. Some compounds were tested as several samples or in several runs, with calls that do not always agree. Active and inactive are the calls of the source. Rule for the calls: active = hit-call score of the fitted dose curve at least 0.9, where 1 is the maximum; inconclusive = response in the unintended direction; inactive = score below 0.9.

Assay: ATG_XTT_Cytotoxicity: Cytotoxicity Assessment in the Attagene TRANS-FACTORIAL HepG2 Assay (AID 2283584);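 for AC50: XTT signal for cell number as viability in transfected HepG2 cells; cells exposed to compound for 24 h before reading; active means loss of viability signal versus DMSO baseline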
Summary of the method: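 Transfect HepG2 with GAL4-UAS reporter units, dose compound, incubate 24 h, then measure viable cell number by XTT. Fit concentration response against DMSO baseline.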
For `CC1=NN(c2ccc(S(=O)(=O)O)cc2)C(=O)C1N=Nc1ccccc1` (stereo unspecified), the outcome was “inactive”. For `CCC(C)C(=O)OC` (stereo unspecified), the outcome was “inactive”. With `Cc1ccc(C)c(OCCCC(C)(C)C(=O)O)c1` the outcome was “inactive”. In the case of `C=CC(=O)NC(C)(C)C`, the outcome was “inactive”. In the case of `CC(C)C(=O)OCCc1ccccc1`, the outcome was “inactive”. In the case of `CC(c1cc(C(C)(C)C)cc(C(C)(C)C)c1O)c1cc(C(C)(C)C)cc(C(C)(C)C)c1O`, the outcome was “inactive”. For `CCCC(C)C(=O)OCC` (stereo unspecified), the outcome was “inactive”. In the case of `Cc1c[nH]c(=O)[nH]c1=O`, the outcome was “inactive”. For `CCOC(=O)OC(=O)OCC`, the outcome was “inactive”. For `CC1(C)C(=O)N(CO)C(=O)N1CO`, the outcome was “inactive”. For `Cc1c(O)cccc1O`, the outcome was “inactive”. With `CCCCCCCC(=O)OCC` the outcome was “inactive”. In the case of `CCCCC(C=O)CC` (stereo unspecified), the outcome was “inactive”. In the case of `O=C1c2ccccc2C(=O)c2cc(S(=O)(=O)O)ccc21`, the outcome was “inactive”. For `CCN(CC)c1cccc(C)c1`, the outcome was “inactive”. For `Cc1cc(=O)[nH]c(=O)[nH]1`, the outcome was “inactive”. For `CC(C)CO`, the outcome was “inactive”. In the case of `CC1CCC(=O)C1=O` (stereo unspecified), the outcome was “inactive”. With `CCCC=C(C=O)CC` the outcome was “inactive”. For `CC/C=C\C/C=C\C/C=C\CCCCCCCC(=O)OC`, the outcome was “inactive”. With `CC1(C)CC(O)CC(C)(C)N1[O]` the outcome was “inactive”. In the case of `CC(C)(C)N`, the outcome was “inactive”. With `CC(C=O)c1ccccc1` (stereo unspecified) the outcome was “inactive”. In the case of `CC=C(C)C(C)=O`, the outcome was “inactive”. With `CC=CC(=O)OCC(C)C` the outcome was “inactive”. In the case of `CCCSSCCC`, the outcome was “inactive”. For `C=CCCCCCCCCOC(C)=O`, the outcome was “inactive”. In the case of `Nc1nc(N)nc(-c2ccccc2)n1`, the outcome was “inactive”. With `CCCCCCCCC(CO)CCCCCC` (stereo unspecified) the outcome was “inactive”. For `CC(C)c1ccc2ncccc2c1`, the outcome was “inactive”. For `COc1cc(C)ccc1O`, the outcome was “inactive”. For `CCCCCCCO`, the outcome was “inactive”. For `CCCCC(CC)COS(=O)(=O)O` (stereo unspecified), the outcome was “inactive”. In the case of `CC(=O)CCC1=C(C)CCCC1(C)C`, the outcome was “inactive”. For `COc1cc(O)c(C(=O)c2ccccc2)cc1S(=O)(=O)O`, the outcome was “inactive”. In the case of `N#Cc1ccc(C(c2ccc(C#N)cc2)n2cncn2)cc1`, the outcome was “inactive”. With `C1CCSC1` the outcome was “inactive”. With `Oc1ccc(-c2ccccc2)c(Cl)c1` the AC50 was 159 µM (active) and the outcome was “inactive”. With `[Cl][Sc]([Cl])[Cl]` the outcome was “inactive”. With `CCOC(=O)CC(=O)c1ccccc1` the outcome was “inactive”.
